Assay results published in PubChem BioAssay (Tox21).
Inconclusive results are not listed. More than one record can exist for a structure, and the calls need not agree. Calls of active or inactive are those of the source. Unless noted, calls come from the whole dose curve; as a rule, active = well fitted curve in the direction sought with a large enough effect in the repeat runs; inconclusive = weak or mixed curves; inactive = no such curve, though single readings can be large; an effect the other way counts as inactive or inconclusive.

Experiments:
[1] = A CellTox Green Cytotoxicity Assay to monitor cytotoxicity in HepG2 cells - 8 hour (AID 1224890); note: nearly all actives have a fitted effect of over 45% in size
In short: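 Real-time, homogeneous cytotoxicity readout: dead-cell DNA staining by CellTox Green in HepG2 monolayers, fluorescence measured at timed intervals up to 40 h of continuous compound exposure.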

[2] = qHTS assay to identify small molecule antagonists of the androgen receptor (AR) signaling pathway using the MDA cell line in the presence of 0.5 nM R1881 - cell viability counter screen (AID 1259242); note: nearly all actives have a fitted effect of over 45% in size; note: potency is the fitted concentration of half-maximal effect
In short: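 Cytotoxicity toward MDA-kb2 cells is measured by CellTiter-Fluor live-cell protease fluorescence after 16 hr compound exposure at 37C in the presence of 0.5 nM R1881 stimulator.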

[3] = qHTS assay to identify small molecule HDAC inhibitors (AID 1259364); note: top concentration of the series differs between compounds; nearly all actives have a fitted effect of over 45% in size
In short: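 Homogeneous cell-based luminescent assay of endogenous class I/II HDAC activity; HCT-116 cells, 2 h compound exposure, 30 min HDAC-Glo development at RT.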

[4] = qHTS assay to identify small molecule HDAC inhibitors - cell viability counter screen (AID 1259365); note: series mostly up to about 92 µM; nearly all actives have a fitted effect of over 50% in size
In short: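 CellTiter-Glo luminescence (30 min, room temperature) reported viability after a 2 h compound exposure at 37 C. Cells: wild-type HCT-116, 1,500 per well, seeded the night before.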

[5] = qHTS assay to identify small molecule agonists of the sonic hedgehog signaling (Shh) pathway - cell viability counter screen (AID 1259366); note: nearly all actives have a fitted effect of over 50% in size; note: potency is the fitted concentration of half-maximal effect
In short: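 Cytotoxicity counter screen: CellTiter-Fluor reagent added after 23 h compound exposure, then 1 h at 37C and fluorescence read. Cells were 3T3 Gli1-Luc, seeded 2,000 per well and dosed 4 h post-plating.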

[6] = qHTS assay to identify small molecule antagonists of the sonic hedgehog signaling (Shh) pathway - cell viability counter screen (AID 1259367); note: nearly all actives have a fitted effect of over 55% in size; note: potency is the fitted concentration of half-maximal effect
In short: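 NIH/3T3-derived Gli1-Luc reporter cells, 2,000/well, plated 4 hr before compound addition, then stimulated with conditioned medium for 24 hr at 37C. Viability measured in the same wells by CellTiter-Fluor fluorescence, reagent added at 23 hr for 1 hr.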

[7] = target: Estrogen receptor (Homo sapiens) (UniProt P03372); assay: qHTS assay to identify small molecule antagonists of the estrogen receptor alpha (ER-alpha) signaling pathway using the BG1 cell line in the presence of 0.1 nM 17-beta-estradiol (AID 1259244); note: nearly all actives have a fitted effect of over 50% in size
In short: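 After 5 days in hormone-depleted medium (charcoal-stripped serum, no phenol red), VM7Luc4E2 cells were seeded, incubated 24 h, then co-treated with compound and 0.1 nM (final) estradiol for 22 h before luminescence detection.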

[8] = qHTS assay to identify small molecule phospholipidosis (PLD) inducers (AID 1259344; active = well fitted curve in the direction sought with a large enough effect; an effect the other way counts as inactive or inconclusive; note: potency is the fitted concentration of half-maximal effect)
In short: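 HepG2 cells, 900/well, treated with compound plus LipidTOX Red for 24 h at 37 C; amiodarone positive and DMSO negative controls. Fixed with paraformaldehyde/Hoechst, then high-content imaging scored LipidTOX pit count and integrated intensity per well and per cell.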

[9] = qHTS assay to identify small molecule antagonists of the estrogen receptor alpha (ER-alpha) signaling pathway using the BG1 cell line in the presence of 0.1 nM 17-beta-estradiol - cell viability counter screen (AID 1259241); note: nearly all actives have a fitted effect of over 40% in size
In short: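 Cytotoxicity counter-screen: live-cell protease activity measured by fluorescence (30 min reagent step) in the same wells. Cells were VM7Luc4E2 with endogenous ER-alpha and ERE-driven luciferase, treated 22 hr at 37C alongside 0.1 nM 17beta-estradiol final.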
% is set by controls: 0 for no effect and ±100 for the full control effect.

Estrogen receptor (Homo sapiens), sequence (P03372 whole entry, looked up): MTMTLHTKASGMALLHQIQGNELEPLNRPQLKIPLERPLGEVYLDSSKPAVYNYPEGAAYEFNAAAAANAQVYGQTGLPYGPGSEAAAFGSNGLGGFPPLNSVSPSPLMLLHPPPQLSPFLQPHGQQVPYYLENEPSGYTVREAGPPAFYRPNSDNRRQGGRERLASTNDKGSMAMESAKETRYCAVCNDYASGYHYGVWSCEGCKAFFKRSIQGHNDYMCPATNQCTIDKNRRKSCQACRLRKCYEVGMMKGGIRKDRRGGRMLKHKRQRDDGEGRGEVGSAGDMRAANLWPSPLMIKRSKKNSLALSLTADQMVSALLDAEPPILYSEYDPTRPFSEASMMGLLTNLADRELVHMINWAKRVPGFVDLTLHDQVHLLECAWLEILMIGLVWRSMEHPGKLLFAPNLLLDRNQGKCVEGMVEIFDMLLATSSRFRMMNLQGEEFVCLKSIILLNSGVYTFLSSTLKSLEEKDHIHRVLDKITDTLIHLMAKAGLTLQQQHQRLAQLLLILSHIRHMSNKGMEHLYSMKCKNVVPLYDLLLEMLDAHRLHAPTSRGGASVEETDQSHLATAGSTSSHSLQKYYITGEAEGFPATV

CN(C)CCCN1c2ccccc2CCc2ccc(Cl)cc21
48.6 µM (active) and inactive: Potency [6]
inactive: Potency [1] | Potency [3] | outcome [4]
active: Potency [2] 48.6 µM | Potency [5] 30.6 µM

N[C@H](C(=O)O)c1ccc(O)cc1
inactive: cytotoxicity increase [1] -9.51% [at 15.8 µM] | viability change, negative = cytotoxic [2] 0.442% [at 19 µM] | activity change, negative = inhibition [7] 12.1% [at 19 µM] | Potency [8] | activity change, negative = inhibition [3] -0.75% [at 19 µM] | viability change, negative = cytotoxic [5] -2.17% [at 19 µM] | Potency [6]

O=C(O)CCCc1ccccc1
inactive: outcome [9] | Potency [2] | Potency [8] | Potency [3] | outcome [4] | Potency [6]

C=COCC1CCC(CO)CC1 (stereo not drawn)
inactive: Potency [1] | Potency [2] | outcome [7] | Potency [3] | outcome [4] | Potency [6]

CCOC(=O)c1cccc(N)c1
inactive: Potency [1] | Potency [2] | outcome [7] | Potency [8] | outcome [4] | Potency [5] | Potency [6]

Cc1ccc(Cl)cc1Cl
inactive: Potency [1] | Potency [2] | outcome [7] | Potency [3] | outcome [4] | Potency [5] | Potency [6]

C1OCOCO1
inactive: Potency [1] | Potency [2] | Potency [3] | outcome [4] | Potency [5] | Potency [6]

COc1ccccc1OCC(O)CN1CCN(CC(=O)Nc2c(C)cccc2C)CC1 (stereo not drawn)
inactive: Potency [1] | Potency [2] | outcome [7] | Potency [8] | Potency [3] | outcome [4] | Potency [5] | Potency [6]

Brc1c(NC2=NCCN2)ccc2nccnc12
inactive: Potency [1] | Potency [2] | Potency [8] | Potency [3] | outcome [4] | Potency [5] | Potency [6]

C[N+](C)(C)CCCCCC[N+](C)(C)C
inactive: Potency [1] | Potency [2] | Potency [8] | Potency [3] | outcome [4] | Potency [5] | Potency [6]

O=C(O)CNC(=O)c1ccc([N+](=O)[O-])cc1
inactive: Potency [1] | Potency [2] | Potency [3] | outcome [4] | Potency [5] | Potency [6]

CC(C)CCCC(C)N (stereo not drawn)
inactive: Potency [1] | Potency [2] | outcome [7] | Potency [8] | Potency [3] | Potency [5] | Potency [6]

CC(C[N+](C)(C)C)OC(N)=O (stereo not drawn)
inactive: outcome [9] | Potency [2] | outcome [7] | Potency [8] | Potency [3] | outcome [4] | Potency [5] | Potency [6]

CCN(CC)CCNC(=O)c1cc(S(C)(=O)=O)ccc1OC
inactive: Potency [1] | Potency [2] | outcome [7] | Potency [8] | Potency [3] | outcome [4] | Potency [5] | Potency [6]

O=C1OC(=O)C2CCCCC12 (stereo not drawn)
inactive: Potency [1] | Potency [2] | outcome [7] | Potency [3] | outcome [4] | Potency [5] | Potency [6]

NC(=O)c1ccc([N+](=O)[O-])cc1
inactive: Potency [1] | Potency [2] | outcome [4] | Potency [5] | Potency [6]

C[C@H](NC(CCc1ccccc1)C(=O)O)C(=O)N1CCC[C@H]1C(=O)O (stereo partly drawn)
inactive: Potency [1] | Potency [2] | outcome [7] | Potency [8] | outcome [4] | Potency [5] | Potency [6]

Nc1ccccc1S(=O)(=O)O
inactive: Potency [1] | Potency [2] | Potency [3] | outcome [4] | Potency [5] | Potency [6]

CC(=O)Nc1c(I)cc(I)c(C(=O)O)c1I
inactive: Potency [1] | Potency [2] | outcome [7] | Potency [8] | Potency [3] | outcome [4] | Potency [5] | Potency [6]

NC(=O)c1ccc(N)cc1
inactive: Potency [1] | Potency [2] | outcome [7] | outcome [4] | Potency [5] | Potency [6]

O=c1[nH]c(=O)n([C@H]2C[C@H](O)[C@@H](CO)O2)cc1I
inactive: Potency [1] | Potency [2] | Potency [8] | Potency [3] | outcome [4] | Potency [5] | Potency [6]

COc1ccc(CCN(C)CCCC(C#N)(c2cc(OC)c(OC)c(OC)c2)C(C)C)cc1OC (stereo not drawn)
inactive: Potency [1] | Potency [2] | Potency [3] | outcome [4]
active: Potency [8] 5.62 µM | Potency [5] 15 µM
